Compound activity as filed in PubChem BioAssay.
The list is not random: actives were taken first. Their share in the collection is about 7.9%.
HCMV inh: human cytomegalovirus inhibition. HFF cells, HCMV-luciferase reporter, 72 h; stronger effect = lower value. activity change, negative = inhibition, % at 57.5 µM. 410,000 compounds, 4.5% hits. AID 1259415; in the data active = activity change below about -60%; inconclusive = no clear call, values can overlap the other calls; inactive = above about -39%
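Inhibition of viral replication was scored as loss of reporter luminescence in HFFs infected with HCMV-luciferase (MOI 1 PFU/cell) for 72 h; compounds tested at 2 doses, normalized to buffer and Salinomycin controls.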
FMDV inh: antivirals against foot and mouth disease virus | 410,000 compounds, 1.2% hits | Potency, µM (doses to about 57.9 µM), for the others: at the top dose activity change, negative = inhibition, most hits filed as inhibitors | AID 1159524 | FMDV antiviral cell-based qHTS; calls by dose curve; tested in HEK293T cells; note: read-out not given here; potency is the fitted concentration of half-maximal effect; nearly all actives have a fitted effect of over 45% in size
Marburg entry inh: inhibitors of Marburg virus binding or cell entry. 300,000 compounds, 1.8% hits. AID 540276. Potency, µM (titrated, usually from 37.8 µM), for inactives: top-dose activity change, negative = inhibition, most hits filed as inhibitors. Marburg virus pseudotyped entry inhibition, cell reporter; calls by dose curve; tested in HEK293 cells; note: potency is the fitted concentration of half-maximal effect
HCV inh: HCV inhibition; Huh7.5.1 HCVcc-Cre infection, luciferase reporter, 44 h; Potency, µM (doses to about 41.8 µM), for inactives: top-dose activity change, negative = inhibition, actives largely listed as inhibitors; 340,000 compounds, 3.4% hits; AID 651820; active = well fitted inhibition curve with a large enough effect; inconclusive = small, poorly fitted or top-dose-only effect, or another doubt; inactive = no such curve, though single readings can be large or run the other way; note: potency is the fitted concentration of half-maximal effect
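Cells (1,000/well) were plated 4 h before compound, then infected with HCVcc-Cre virus (~0.5 moi). After 44 h further culture, infection was read as luciferase luminescence following a 15 min substrate incubation at room temperature.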
Lassa entry inh: inhibitors of Lassa virus binding or cell entry; Lassa virus pseudotype entry inhibition, cell reporter; Potency, µM (highest dose often 37.9 µM), for inactives: top-dose activity change, negative = inhibition, actives largely listed as inhibitors; 300,000 compounds, 1.2% hits; AID 540256; calls by dose curve; tested in HEK293 cells; note: potency is the fitted concentration of half-maximal effect; nearly all actives have a fitted effect of over 50% in size
Starred values were filed as active, the others as inactive; ? = inconclusive; nt = not tested or not shown; [ ] = another dose, or the depositor's remark. % is set by controls: 0 for no effect and ±100 for the full control effect.

SMILES	HCMV inh	FMDV inh	Marburg entry inh	HCV inh	Lassa entry inh
COc1ccc(C=CC(=O)c2ccc(OC)c(OC)c2O)cc1OC	19.0	?	?	-20.4%	?
Cc1cc(CSc2ccccc2)ccc1NC(=O)c1ccc(CN2CCOCC2)cc1	-77.5*	12.6µM*	?	?	?
CCc1nc2ccccc2c(C(=O)O)c1C	25.0	9.6%	-0.1%	?	6.4%
Cc1ccccc1Cn1cnc2c(NS(C)(=O)=O)c(C)c(C)cc21	10.5	?	15.4%	?	23.9%
C/C(=N\NC(=O)c1ccc(C)cc1)c1c(C)[nH]n(-c2ccccc2)c1=O	-92.5*	17.4%	nt	1.7%	nt
CC1CCN(S(=O)(=O)c2cccc(C(=O)N(Cc3ccccc3)c3ccccn3)c2)CC1	-65.6*	8.1%	?	-13.4%	?
O=C(Nc1ccccc1)c1cc(C2CCCCN2S(=O)(=O)c2ccccc2)on1 (configuration not stated)	32.7	4.1%	nt	nt	nt
Cc1ccc(Cn2c(=N)n(CC(O)COc3ccccc3)c3ccccc32)cc1 (configuration not stated)	-35.0	0.0%	15.8µM*	?	?
O=C(Nc1ccc(Cl)cc1)N1CCN(c2ccc3nnc(-c4ccccc4)n3n2)CC1	-80.9*	-6.8%	-26.4%[46.1 µM]	nt	nt
CC(C)c1ccc2c(c1)CC[C@H]1[C@](C)(CN)CCC[C@]21C	-97.8*	?	nt	?	nt
COc1cccc(Nc2ncc3ncc(=O)n(C[C@H]4CCCO4)c3n2)c1	nt	-0.3%	nt	nt	nt
Cc1ccc(CNC(=O)c2oc3ccc(S(=O)(=O)N4CCCC(C)C4)cc3c2C)cc1 (configuration not stated)	-13.2	?	?	nt	?
N#C/C(=C/c1ccc(N2CCCCCC2)o1)c1ccc(F)cc1	nt	-17.0%	10µM*	?	?
CCCCC(=O)N(CCOC)c1nnc(-c2ccccc2C)s1	-15.4	-6.3%	?	1.78µM*	0.2%[46.1 µM]
C[C@@H]1[C@H]2[C@@H]3CC[C@@H](C3)[C@H]2CN[C@H]1c1cn(Cc2ccccc2)c2ccccc12	-4.6	0.0%	nt	22.4µM*	nt
Cc1ccccc1C(=O)Nc1ccnn1C1CCN(Cc2cccnc2)CC1	-27.7	-8.0%	2.0%	18.5%	9.7%
CCCOc1cccc(NC(=O)c2cc(C)oc2C)c1	?	-7.4%	?	10µM*	-2.7%
COc1ccc(NC(=O)C2CCCN(c3nnc(C)c4c(C)n(-c5ccccc5)nc34)C2)cc1Cl (configuration not stated)	-90.0*	-27.6%	nt	nt	?
CCN1CCc2c(sc(NC(=O)C3COc4ccccc4O3)c2C(N)=O)C1 (configuration not stated)	-71.2*	24.9%	4.4%	nt	-2.5%
COc1cc(/C=C/c2nc(C#N)c(N3CCC(C)CC3)o2)cc(OC)c1OC	10.9	-11.6%	6.8%[46.1 µM]	nt	-14.2%[46.1 µM]
CN(CC(=O)Nc1cccc(F)c1)CC(=O)Nc1ccc(Cl)cc1[N+](=O)[O-]	20.6	7.2%	1.4%[46.1 µM]	6.0%	?
O=C(CSc1nnc(-c2ccc(Cl)cc2)n1Cc1ccco1)Nc1ccc2c(c1)OCCO2	?	?	?	-24.3%	-14.0%
CCc1nc2ccc(Br)cc2c(=O)n1-c1ccccc1C(F)(F)F	5.7	-20.2%	-4.9%	?	-12.8%
O=C(NCC(c1ccco1)N1CCN(c2ccccc2F)CC1)c1cccs1 (configuration not stated)	nt	-4.6%	?	0.8%[8.37 µM]	-17.1%
Cc1ccc(S(=O)(=O)N(C)C)cc1NC(=O)C(C)N(C)CCOc1ccc(Cl)cc1 (configuration not stated)	-78.5*	?	?	10µM*	?
SMILES	HCMV inh	FMDV inh	Marburg entry inh	HCV inh	Lassa entry inh
Cc1cccc(CNc2nc3cnc(-c4cccc(F)c4)cc3n2C)c1	17.1	nt	nt	nt	nt
COc1ccc(CCN2C(=O)CC(Cc3ccc(C)cc3)C2=O)cc1OC (configuration not stated)	-63.9*	-13.2%	8.8%[46.1 µM]	-1.2%	1.8%
COc1cccc(S(=O)(=O)c2nc(C)c3c(n2)CCC3)c1	-80.6*	12.6µM*	nt	4.2%	nt
NC(=O)C1(N2CCCCC2)CCN(c2nc(-c3ccccc3)cs2)CC1	-13.5	?	?	?	-28.9%
O=C1NC(=O)N(Cc2ccccc2)C(=O)/C1=C/C=C/c1ccco1	0.0	12.6µM*	nt	?	nt
CCCCN(C)CCNC(=O)CCNC(=O)Cn1ccc2ccccc2c1=O	-38.8	-2.9%	7.5%[46.1 µM]	6.2%	7.0%[46.1 µM]
O=C(Cn1cc(C(=O)c2ccco2)c2ccccc21)Nc1ccccc1F	-74.7*	-24.0%	-3.1%[46.1 µM]	-21.1%	0.0%
Cc1c(CN2CCOc3c(cc(-c4ncc(C(F)(F)F)cc4Cl)cc3OCC3CCCO3)C2)cnn1C (configuration not stated)	nt	3.6%	nt	nt	nt
COc1ccc(NC(=O)Cn2c(C)cc(=O)c3ccccc32)cc1	-79.8*	?	?	7.08µM*	?
